Source: PubChem BioAssay (NCI)
The panel holds about 79,000 compounds, 15% with a hit somewhere; the sample as a whole holds those more often. Active and inactive are the calls of the source. No stated cut-off is given here; in the data, active means growth inhibition above about 70%; inactive means the rest.

Columns and labels:
[1] = NCI Yeast Anticancer Drug Screen. Data for the rad50 strain (AID 155);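 further: 0% = growth of vehicle-only cultures of the same strain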; conditions: S. cerevisiae rad50 strain growth inhibition; at 50.0 µM; active compounds read high
In short: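 Vehicle-treated cultures provide the reference for the growth inhibition reported for compound-exposed, repair-deficient yeast.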

[2] = NCI Yeast Anticancer Drug Screen. Data for the mec2-1 strain (AID 157); conditions: S. cerevisiae mec2-1 strain, at 50.0 µM, active compounds read high
In short: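 Readout is yeast growth inhibition, normalised to vehicle-treated controls, in the mec2-1 strain exposed to compound.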

[3] = NCI Yeast Anticancer Drug Screen. Data for the sgs1 mgt1 strain (AID 161);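 further: 0% = growth of cultures given vehicle only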; conditions: S. cerevisiae sgs1 mgt1 strain, at 50.0 µM, active compounds read high
In short: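 Growth of a repair-deficient yeast mutant was monitored after compound treatment and expressed as inhibition relative to vehicle-treated cultures.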

[4] = NCI Yeast Anticancer Drug Screen. Data for the cln2 rad14 strain (AID 165);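 further: 0% = growth equal to vehicle treated cultures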; conditions: S. cerevisiae cln2 rad14 strain, at 50.0 µM, active compounds read high
In short: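 Relative to vehicle controls, growth inhibition of compound-treated cln2 rad14 yeast was recorded.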

[5] = NCI Yeast Anticancer Drug Screen. Data for the bub3 strain (AID 167); conditions: S. cerevisiae bub3 mutant strain, at 50.0 µM, active compounds read high
In short: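 Mutant yeast screening strain plus compound; vehicle-treated cultures serve as the 0% inhibition reference.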

[6] = NCI Yeast Anticancer Drug Screen. Data for the mlh1 rad18 strain (AID 175); conditions: S. cerevisiae mlh1 rad18 strain growth inhibition; at 50.0 µM; active compounds read high
In short: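 Test agents were incubated with a yeast strain of defined genotype (DNA damage repair defect). Inhibition of growth was derived by comparison with vehicle-exposed cultures.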

Measured: growth inhibition

C=CCCCCCCCCCCCC
inactive: [1] -20.1% | [2] 0% | [3] -20.8% | [4] 0.8% | [5] -21.2% | [6] -0.4%

CCOC(=O)/C(Cc1ccccc1[N+](=O)[O-])=N/O
inactive: [1] 6.7% | [2] 2.85% | [3] 8.65% | [4] -13.4% | [5] 12.3% | [6] 26.6%

CN(c1ccc(Br)cc1)c1nc(N)nc(N)c1N=O
inactive: [1] 16.4% | [2] -10.6% | [3] 5.05% | [4] -98.6% | [5] 5.2% | [6] -1.8%

NC(CCCCCCCCCCP(=O)(O)O)C(=O)O (stereo not given)
inactive: [1] -39.6% | [2] -41.5% | [3] -76.4% | [4] -12.1% | [5] -19.6% | [6] -18.6%

O=S(=O)(NC1CCC(CC2CCCCC2)CC1)c1ccccc1 (stereo not given)
inactive: [2] 42% | [3] 47.5% | [4] 40%
active: [1] 81% | [5] 88.4% | [6] 82.5%

CCCCCCC(O)CCCCCC
inactive: [1] 27.4% | [2] -16.4% | [3] 26.4% | [4] -24.6% | [5] 21.5% | [6] -12.3%

Cc1cc2c(cc1C)C(O)CCC(=O)N2 (stereo not given)
inactive: [1] 5.55% | [2] 3.7% | [3] 11.7% | [4] 6.85% | [5] 16% | [6] -0.05%

COC(=O)C1Cc2cc3c(cc2C1=O)CCC3 (stereo not given)
inactive: [1] -19.2% | [2] -12.8% | [3] -2.8% | [4] 6.75% | [5] 20.4% | [6] -5.45%

CCOc1cc2c(cc1O)CC[C@@H]1[C@@H]2CC[C@]2(C)C(OS(=O)OC3CC[C@@H]4[C@H]5CCc6cc(O)c(OCC)cc6[C@@H]5CC[C@@]34C)CC[C@@H]12 (stereo not given in full)
inactive: [1] -12.8% | [2] 0.25% | [3] 4.8% | [4] 26.7% | [5] 18.6% | [6] -15.5%

Cc1ccc(C)n1N(c1ccccc1)c1ccccc1
inactive: [1] -13.6% | [2] 7.1% | [3] 2.65% | [4] -36.4% | [5] 21.6% | [6] 9.1%

NNC(=S)N/N=C(\CCCC(=O)NCCc1ccccc1)CC(=O)c1ccccc1
inactive: [1] -3.6% | [2] 12.8% | [3] -21.3% | [4] 18.1% | [5] 8.15% | [6] 8.8%

NC(=O)Oc1cccc(OC(N)=O)c1
inactive: [1] 8.95% | [2] -6.25% | [3] 13.9% | [4] 3.8% | [5] 18.8% | [6] 13.6%

COCC1(c2ccccc2)C(=O)N(C)C(=O)N1C (stereo not given)
inactive: [1] -7.6% | [2] 2.5% | [3] -6.25% | [4] -6.3% | [5] -9.85% | [6] 5.25%

O=C(O)c1ccc2c(c1)S(=O)(=O)c1ccccc1C2=O
inactive: [1] 14.1% | [2] 17.5% | [3] -3.8% | [4] 9.6% | [5] 23.9% | [6] 17.1%

CC(/C=C/c1ccccc1)=N\NC(=S)N/N=C(C)/C=C/c1ccccc1
inactive: [1] 10.5% | [2] 37.6% | [3] 21.5% | [4] 9.3% | [5] 49.5% | [6] 11.1%

O=C1/C(=C/c2ccco2)N=C2Sc3c(nc[nH]c3=O)N12
inactive: [1] 2.4% | [2] -19.2% | [3] 6.55% | [4] -3.65% | [5] 9.5% | [6] 16.6%

COc1ccc(-c2onc3ccc(Cl)cc23)cc1
inactive: [1] -9.1% | [2] 4.1% | [3] 17.4% | [4] -63.5% | [5] 7.35% | [6] 21.4%

Cc1ccc(N=C2SC(=NN(C)C)SC2=Nc2ccc(C)cc2)cc1
inactive: [1] 18.9% | [2] -14.1% | [3] 8.35% | [4] -20.3% | [5] -5.25% | [6] -11.6%

N/N=C1\CCCc2c1no[n+]2[O-]
inactive: [1] 6.05% | [2] -4.05% | [3] -0.5% | [4] 4% | [5] -9.9% | [6] 3.2%

COc1c(NC(=O)Nc2ccc(F)c([N+](=O)[O-])c2)cccc1[N+](=O)[O-]
inactive: [1] 7.85% | [2] 22.1% | [3] 10% | [4] 2.8% | [5] 20.1% | [6] 27.8%

CC1(C)CCc2cc3c(cc2O1)OC(C)(C)CC3=O
inactive: [1] 9.05% | [2] 8.75% | [3] -15.9% | [4] 22.4% | [5] -1.45% | [6] -17.4%

CCCNCC(O)c1cc(C(F)(F)F)nc2c(C(F)(F)F)cccc12 (stereo not given)
inactive: [1] 29.4% | [2] -0.15% | [3] 2.25% | [4] -25.4% | [5] 0.6% | [6] 19.1%

O=C1CSC(c2cccc(C(F)(F)F)c2)N1c1nncs1 (stereo not given)
inactive: [1] 10.5% | [2] 2.15% | [3] 19.6% | [4] 7.95% | [5] 16.6% | [6] 15.1%

CC1CCC(=O)CN1Cc1ccccc1 (stereo not given)
inactive: [1] 5.95% | [2] 4.45% | [3] 9.45% | [4] -11.6% | [5] 22.4% | [6] 4.85%

CC(=O)NNc1nc(C)c(C(=O)NNC(=O)C(=O)Nc2c(Cl)cc([N+](=O)[O-])cc2Cl)s1
inactive: [1] 41.2% | [2] 22.9% | [3] 45.7% | [4] 29% | [5] 42.7% | [6] 18.9%

CCCCCC(=O)C(C)(c1nc2nnc(NC(=O)Nc3ccc(Cl)cc3)n2[nH]c1=O)c1nc2nnc(NC(=O)Nc3ccc(Cl)cc3)n2[nH]c1=O
inactive: [1] -42.8% | [2] -21.6% | [3] -24.3% | [4] -45% | [5] -38.8% | [6] -32.5%

CC(=O)OC12CC(C)C3(O)C4C=C(C)C(=O)[C@@]4(O)CC(CO)=C[C@H]3C1C2(C)C (stereo not given in full)
inactive: [1] -4.3% | [2] -6.15% | [3] 9.95% | [4] 5.35% | [5] 6.8% | [6] 2.05%

CCSc1nc(N)c2c(-c3ccc(OC)c(OC)c3)c3c(nc2n1)CCCC3
inactive: [1] -32.6% | [2] -17.2% | [3] -39.5% | [4] -3.35% | [5] -15.8% | [6] -25.4%

CC1=C(C(=O)Nc2ccc(Cl)c(C(=O)OC(C)C)c2)SCCO1
inactive: [1] 44.9% | [2] 7.35% | [3] 5.15% | [4] 4.05% | [5] 25.4% | [6] 0.45%

CNc1nc(=S)nc(-c2ccccc2)s1
inactive: [1] 11.7% | [2] 13.3% | [3] 11.3% | [4] -8.45% | [5] 11.8% | [6] -9.6%

O=C(O)C1C=CCC2C(O)C=CC(=O)C12 (stereo not given)
inactive: [1] -5.95% | [2] -31.2% | [3] -1.05% | [4] -2.4% | [5] -11% | [6] -5.9%

CC1(C)C2CCC(I)(C2)C1I (stereo not given)
inactive: [1] 10.9% | [2] 0.45% | [3] -17.3% | [4] -15.8% | [5] 1.55% | [6] 10.3%

Nc1nc(N)nc(-c2ccccc2NC(=O)c2ccccc2N)n1
inactive: [1] 2.15% | [2] 14.3% | [3] -0.25% | [4] 8.5% | [5] 6.85% | [6] 18%

Nc1ccc2c(c1)CC1CC(=O)NN=C21 (stereo not given)
inactive: [1] 29.5% | [2] 9.95% | [3] 9.4% | [4] 3.35% | [5] -3.15% | [6] -22.2%

CC(C)(CO)CN1CCCC1
inactive: [1] 10.3% | [2] -25.9% | [3] -4.05% | [4] 1.3% | [5] 3% | [6] 0.8%

OCC1CC2c3ccccc3C1c1ccccc12 (stereo not given)
inactive: [1] -12% | [2] -22.1% | [3] -12.1% | [4] -0.05% | [5] -28.4% | [6] -6.75%

O=C(Nc1ccc(Cl)cc1)Nc1nnc2nc(C3(c4nc5nnc(NC(=O)Nc6ccc(Cl)cc6)n5[nH]c4=O)Cc4ccccc4C3=O)c(=O)[nH]n12
inactive: [1] 29.5% | [2] -1.6% | [3] 8.3% | [4] 12.9% | [5] 8.75% | [6] 2.3%

c1ccc(N2N=NC3C4CC(C5COCC54)C32)cc1 (stereo not given)
inactive: [1] 4.6% | [2] -7.1% | [3] -24.9% | [4] -8.55% | [5] 0.65% | [6] -9.25%

CCOC(=O)c1c(-c2ccc(Cl)cc2)c(C#N)c(=S)n(C2OC(COC(C)=O)C(OC(C)=O)C(OC(C)=O)C2OC(C)=O)c1C (stereo not given)
inactive: [1] -0.4% | [2] -8.75% | [3] -1.75% | [4] 24.1% | [5] 17.5% | [6] 5.7%

O=CC(O)CO (stereo not given)
inactive: [1] 10.4% | [2] 9.5% | [3] 11.9% | [4] 3.95% | [5] 8.65% | [6] -5.2%
